# Measurements taken from the supplement of paper PMC10037445.
# Over roughly 2,900 compounds, “NF-kB SEAP reporter activity, fold change vs agonist alone” has its median near 0.99; the highest 2% begin near 2.6. The sample as a whole holds a higher share of the highest values than the screen did.
# What was measured:
# [1] = test system: RAW-Dual; experiment: NF-kB SEAP reporter activity, fold change vs agonist alone; higher = enhanced NF-kB activity
# Method in brief: (§1)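 After 50 nL of library stock was delivered by pin tool to RAW-Dual macrophages (50,000 cells/well, DMEM, 384-well plates), a PRR agonist was added 1 h later and the plates were kept at 37 °C, 5% CO2. Twenty hours later, IRF was read from supernatant by QuantiLuc luminescence and NF-κB by QuantiBlue absorbance at 620 nm. Reporter activity is stated as fold change over agonist-alone wells. Wells with IncuCyte confluency under 70% of agonist controls in both mask sets were counted as cytotoxic.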
# [2] = test system: RAW-Dual; experiment: NF-kB SEAP reporter activity, fold change vs agonist alone; cytotoxicity flag (confluency mask): not cytotoxic; higher = enhanced NF-kB activity
# Method in brief: as §1
# [3] = test system: RAW-Dual; experiment: NF-kB SEAP reporter activity, fold change vs agonist alone; cytotoxicity flag (confluency mask): cytotoxic (confluency <70% of control); higher = enhanced NF-kB activity
# Method in brief: as §1
# [4] = library stock concentration (final ~1000-fold dilution): 10 mM, cytotoxicity flag (confluency mask): not cytotoxic, agonist: Imiquimod (TLR7) […]
# [5] = library stock concentration (final ~1000-fold dilution): 10 mM, cytotoxicity flag (confluency mask): not cytotoxic, agonist: MPLA (TLR4) […]
# [6] = agonist: ODN 1826 (TLR9) 0.5 ug/mL
# [7] = agonist: Pam2CSK4 (TLR2/6) 0.1 ug/mL
# [8] = agonist: Pam3CSK4 (TLR2/1) 0.1 ug/mL
# [9] = library stock concentration (final ~1000-fold dilution): 10 mM, cytotoxicity flag (confluency mask): cytotoxic (confluency <70% of control), agonist: Imiquimod (TLR7) […]
# [10] = library stock concentration (final ~1000-fold dilution): 10 mM, cytotoxicity flag (confluency mask): cytotoxic (confluency <70% of control), agonist: MPLA (TLR4) […]
smiles,measurement,setting,value
Cc1cnc(NC(=O)Nc2cc(Br)c(C)cc2OCC2CNCCO2)cn1 (stereo not given),NF-kB SEAP reporter activity,[1]; [4],0.872
same,NF-kB SEAP reporter activity,[1]; [5],0.946
Cc1cnc(NC(=O)Nc2cc(Br)c(C)cc2OCC2CNCCO2)cn1 (stereo not given) (library stock concentration (final ~1000-fold dilution): 10 mM),NF-kB SEAP reporter activity,[2]; agonist: LPS (TLR4) 0.1 ug/mL,0.68
same,NF-kB SEAP reporter activity,[2]; [6],0.903
same,NF-kB SEAP reporter activity,[2]; [7],0.51
same,NF-kB SEAP reporter activity,[2]; [8],0.818
CCC(N)CNc1ccnc(-c2cc(-c3cnn(C)c3)ccc2O)n1.Cl.Cl (stereo not given) (library stock concentration (final ~1000-fold dilution): 10 mM),NF-kB SEAP reporter activity,[3]; agonist: LPS (TLR4) 0.1 ug/mL,0.267
same,NF-kB SEAP reporter activity,[3]; [6],0.195
same,NF-kB SEAP reporter activity,[3]; [7],0.0684
same,NF-kB SEAP reporter activity,[3]; [8],0.127
CCC(N)CNc1ccnc(-c2cc(-c3cnn(C)c3)ccc2O)n1.Cl.Cl (stereo not given),NF-kB SEAP reporter activity,[1]; [9],0.144
same,NF-kB SEAP reporter activity,[1]; [10],0.254
N=C(N)NCCCCC1NC(=O)CCSSCC(C(N)=O)NC(=O)C2CCCN2C(=O)C(Cc2c[nH]c3ccccc23)NC(=O)C(CC(=O)O)NC(=O)CNC1=O (stereo not given),NF-kB SEAP reporter activity,"[1]; library stock concentration (final ~1000-fold dilution): 10 mM water, cytotoxicity flag (confluency mask): not cytotoxic, agonist: Imiquimod (TLR7) […]",0.957
same,NF-kB SEAP reporter activity,"[1]; library stock concentration (final ~1000-fold dilution): 10 mM water, cytotoxicity flag (confluency mask): not cytotoxic, agonist: MPLA (TLR4) […]",1.11
N=C(N)NCCCCC1NC(=O)CCSSCC(C(N)=O)NC(=O)C2CCCN2C(=O)C(Cc2c[nH]c3ccccc23)NC(=O)C(CC(=O)O)NC(=O)CNC1=O (stereo not given) (library stock concentration (final ~1000-fold dilution): 10 mM water),NF-kB SEAP reporter activity,[2]; agonist: LPS (TLR4) 0.1 ug/mL,1.2
same,NF-kB SEAP reporter activity,[2]; [6],1.15
same,NF-kB SEAP reporter activity,[2]; [7],1.24
same,NF-kB SEAP reporter activity,[2]; [8],1.06
O=c1cc(N2CCOCC2)oc2c(-c3ccc4c(c3)OCCO4)csc12 (library stock concentration (final ~1000-fold dilution): 10 mM),NF-kB SEAP reporter activity,[2]; agonist: LPS (TLR4) 0.1 ug/mL,6.86
same,NF-kB SEAP reporter activity,[2]; [6],2.26
same,NF-kB SEAP reporter activity,[2]; [7],0.957
same,NF-kB SEAP reporter activity,[2]; [8],2.84
O=c1cc(N2CCOCC2)oc2c(-c3ccc4c(c3)OCCO4)csc12,NF-kB SEAP reporter activity,[1]; [4],1.57
same,NF-kB SEAP reporter activity,[1]; [5],2.36
CC(Nc1cc(F)cc(F)c1)c1cc(C(=O)N(C)C)cc2c(=O)cc(N3CCOCC3)oc12 (stereo not given),NF-kB SEAP reporter activity,[1]; [4],0.569
same,NF-kB SEAP reporter activity,[1]; [5],1.21
CC(Nc1cc(F)cc(F)c1)c1cc(C(=O)N(C)C)cc2c(=O)cc(N3CCOCC3)oc12 (stereo not given) (library stock concentration (final ~1000-fold dilution): 10 mM),NF-kB SEAP reporter activity,[2]; agonist: LPS (TLR4) 0.1 ug/mL,1.67
same,NF-kB SEAP reporter activity,[2]; [6],1.01
same,NF-kB SEAP reporter activity,[2]; [7],1.02
same,NF-kB SEAP reporter activity,[2]; [8],1.13
CNC(C)C(=O)NC(C(=O)N1CCCC1C(=O)Nc1snnc1-c1ccccc1)C1CCCCC1 (stereo not given) (library stock concentration (final ~1000-fold dilution): 10 mM),NF-kB SEAP reporter activity,[2]; agonist: LPS (TLR4) 0.1 ug/mL,0.612
same,NF-kB SEAP reporter activity,[2]; [6],0.875
same,NF-kB SEAP reporter activity,[2]; [7],0.972
same,NF-kB SEAP reporter activity,[2]; [8],0.8
CNC(C)C(=O)NC(C(=O)N1CCCC1C(=O)Nc1snnc1-c1ccccc1)C1CCCCC1 (stereo not given),NF-kB SEAP reporter activity,[1]; [4],0.887
same,NF-kB SEAP reporter activity,[1]; [5],0.824
O=C(Oc1cc(S(=O)(=O)c2ccccc2)ccc1[N+](=O)[O-])c1ccc(Cl)cc1,NF-kB SEAP reporter activity,[1]; [4],1.32
same,NF-kB SEAP reporter activity,[1]; [5],2.59
O=C(Nc1ccccc1C(=O)O)c1cc(S(=O)(=O)c2ccccc2)ccc1Cl,NF-kB SEAP reporter activity,[1]; [4],0.883
same,NF-kB SEAP reporter activity,[1]; [5],1.01
O=C(Nc1ccccc1C(=O)O)c1cc(S(=O)(=O)c2ccccc2)ccc1Cl (library stock concentration (final ~1000-fold dilution): 10 mM),NF-kB SEAP reporter activity,[2]; agonist: LPS (TLR4) 0.1 ug/mL,1.19
same,NF-kB SEAP reporter activity,[2]; [6],0.999
same,NF-kB SEAP reporter activity,[2]; [7],1.09
same,NF-kB SEAP reporter activity,[2]; [8],1.13
O=C(Oc1cc(S(=O)(=O)c2ccccc2)ccc1[N+](=O)[O-])c1ccc(Cl)cc1 (library stock concentration (final ~1000-fold dilution): 10 mM),NF-kB SEAP reporter activity,[2]; agonist: LPS (TLR4) 0.1 ug/mL,5.2
same,NF-kB SEAP reporter activity,[2]; [6],2.09
same,NF-kB SEAP reporter activity,[2]; [7],1.03
same,NF-kB SEAP reporter activity,[2]; [8],1.81
O=C(Oc1coc(CSc2ncccn2)cc1=O)c1ccc([N+](=O)[O-])cc1,NF-kB SEAP reporter activity,[1]; [4],0.717
same,NF-kB SEAP reporter activity,[1]; [5],1.01
O=C(Oc1coc(CSc2ncccn2)cc1=O)c1ccc([N+](=O)[O-])cc1 (library stock concentration (final ~1000-fold dilution): 10 mM),NF-kB SEAP reporter activity,[2]; agonist: LPS (TLR4) 0.1 ug/mL,1.26
same,NF-kB SEAP reporter activity,[2]; [6],0.944
same,NF-kB SEAP reporter activity,[2]; [7],1.19
same,NF-kB SEAP reporter activity,[2]; [8],0.981
COCCOc1cc(F)c2c(Nc3ccc(NC(=O)Cn4cc(C(C)C)nn4)cc3)ncnc2c1,NF-kB SEAP reporter activity,[1]; [4],1.14
same,NF-kB SEAP reporter activity,[1]; [5],1.01
COCCOc1cc(F)c2c(Nc3ccc(NC(=O)Cn4cc(C(C)C)nn4)cc3)ncnc2c1 (library stock concentration (final ~1000-fold dilution): 10 mM),NF-kB SEAP reporter activity,[2]; agonist: LPS (TLR4) 0.1 ug/mL,1.36
same,NF-kB SEAP reporter activity,[2]; [6],0.989
same,NF-kB SEAP reporter activity,[2]; [7],1.16
same,NF-kB SEAP reporter activity,[2]; [8],1.24
CC(C)c1cnn2c(NCc3ccccc3)cc(NCCCCCCN)nc12.Cl (library stock concentration (final ~1000-fold dilution): 10 mM),NF-kB SEAP reporter activity,[3]; agonist: LPS (TLR4) 0.1 ug/mL,0.271
same,NF-kB SEAP reporter activity,[3]; [6],0.234
same,NF-kB SEAP reporter activity,[3]; [7],1.08
same,NF-kB SEAP reporter activity,[3]; [8],1.5
CC(C)c1cnn2c(NCc3ccccc3)cc(NCCCCCCN)nc12.Cl,NF-kB SEAP reporter activity,[1]; [9],2.18
same,NF-kB SEAP reporter activity,[1]; [10],0.882
COc1cc2c(cc1NS(=O)(=O)c1ccc(Br)cc1C)n(C)c(=O)n2C (library stock concentration (final ~1000-fold dilution): 10 mM),NF-kB SEAP reporter activity,[2]; agonist: LPS (TLR4) 0.1 ug/mL,1.73
same,NF-kB SEAP reporter activity,[2]; [6],1.23
same,NF-kB SEAP reporter activity,[2]; [7],0.828
same,NF-kB SEAP reporter activity,[2]; [8],1.08
